A selection follows.
PostGolgi yeast: phenotypic screen on post-Golgi transport, primary screen. actives 0.9% (n = 98,000). inhibition, % at 10 µM. post-Golgi transport phenotypic cell assay;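 further: yeast cells grown in 1536-well plates; yeast grown about 18 h at 30C before absorbance read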
CYP2C9 inh: blockers of cytochrome P450 2C9 activity – biochemical, luminescence, ADME assay, primary screen | actives 20% (n = 96,000) | P11712 | CYP2C9 Supersomes, luciferin-H conversion | inhibition, % at 5 µM | AID 777, 2007;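 active means blocking of liver enzyme CYP2C9 beyond about 50% at 5 µM, limit read from the data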
Target sequence (P11712 whole entry, looked up): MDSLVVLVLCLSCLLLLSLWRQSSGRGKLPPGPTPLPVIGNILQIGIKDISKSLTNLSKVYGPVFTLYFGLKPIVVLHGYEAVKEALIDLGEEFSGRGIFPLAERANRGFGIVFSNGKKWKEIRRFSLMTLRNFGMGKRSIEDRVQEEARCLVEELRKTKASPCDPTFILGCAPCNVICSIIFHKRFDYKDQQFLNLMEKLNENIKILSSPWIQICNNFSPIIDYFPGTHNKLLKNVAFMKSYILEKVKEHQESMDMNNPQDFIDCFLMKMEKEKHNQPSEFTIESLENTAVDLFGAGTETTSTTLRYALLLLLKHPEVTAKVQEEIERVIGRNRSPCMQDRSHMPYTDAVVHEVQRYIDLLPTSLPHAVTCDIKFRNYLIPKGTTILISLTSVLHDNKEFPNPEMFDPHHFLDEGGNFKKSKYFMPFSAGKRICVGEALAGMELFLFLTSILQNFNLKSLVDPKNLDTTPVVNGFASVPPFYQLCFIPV
CYP2C19 act: human CYP2C19 activators, primary screen, biochemical, luminescence; Cytochrome P450 2C19 (Homo sapiens), P33261; recombinant CYP2C19, luciferin-H EGE luminescence; active compounds read high; 0 = fully inhibited enzyme, 1 = untreated enzyme; activation factor at 5 µM; 96,000 tested, under 10 active; AID 1025, 2008;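 active means activation factor of at least 2 at 5 µM in the primary screen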
CYP2C9 act: human CYP2C9 activators, primary screen, biochemical, luminescence; activation factor at 5 µM; recombinant CYP2C9, luciferin-H conversion; active compounds read high; factor 1 = untreated enzyme, 0 = blocked; actives 1.4% (n = 96,000); Cytochrome P450 2C9 (Homo sapiens), P11712; AID 1024, 2008;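 active means activation factor of 2 or more for CYP2C9 at a 5 µM dose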
CYP2C19 inh: blockers of cytochrome P450 2C19 activity – biochemical, luminescence, ADME assay, primary screen; P33261; CYP2C19 Supersomes, luciferin-H EGE luminescence, 30 min; inhibition, % at 5 µM; actives 21% (n = 96,000); AID 778, 2007;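 active means CYP2C19 inhibition above a set limit at 5 µM in the primary screen, cut at about 50% in these data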
PostGolgi ctrl: growth inhibition of yeast control strain, primary screen, counter-screen for post-Golgi transport modulator project; actives 5% (n = 98,000); efflux-deficient yeast background strain, growth absorbance A615, 16 h; AID 738, 2007; inhibition, % at 10 µM
Large screens that a line does not name were inactive. Unless noted, no stated cut-off is given here; in the data, active means inhibition above about 30%; inactive means the rest.

CCOC(=O)CSC1=C(C#N)C(c2ccccc2OCC)C(C#N)C(=O)N1 (configuration not stated)	CYP2C9 inh 78, CYP2C19 inh 83
COc1cccc(C(=O)NCC(=O)n2nc(C)cc2C)c1	none
Cc1ccc2c(c1)c(=O)c1c3n2CCN(C(=O)CCl)C3CC1 (configuration not stated)	none
Cc1cc(C(=O)COc2ncnc3sccc23)c(C)n1C	none
CCN(CC)S(=O)(=O)c1ccc(S(=O)(=O)Nc2cc3c(cc2C(C)=O)OCO3)cc1	CYP2C9 inh 97, CYP2C19 inh 52
CC(C)OCCCNC(=O)CCSc1ccc(Cl)cc1	CYP2C9 inh 78, CYP2C19 inh 63
O=C(Nc1cccc(Cl)c1)N1CCCC1	none
CCOC(=O)CSc1nc(CC)nc2ccccc12	none
Cc1cccc(NC(=O)c2sc(NC(=O)c3ccco3)c(C#N)c2C)c1C	none
Cc1occc1-c1nnc(SCC(=O)NCc2ccc3c(c2)OCO3)n1CC(C)C	none
Clc1ccc(SCc2nc3ccccc3[nH]2)cc1	CYP2C9 inh 54.0, CYP2C19 inh 99.6
CCN(CC)c1ccc(C2=NNC(=O)CC2C)cc1[N+](=O)[O-] (configuration not stated)	CYP2C9 inh 52.1
CN(C)S(=O)(=O)N1CCN(c2cc(Cl)ccc2Cl)CC1	CYP2C9 inh 68.0, CYP2C19 inh 90.8
O=C(O)CN1CCOCCOCCN(CC(=O)O)CCOCCOCC1	none (no result: PostGolgi yeast, PostGolgi ctrl)
COCCn1c(SCC(=O)Nc2nnc(C)s2)nnc1-c1c[nH]c2ccccc12	CYP2C9 inh 51.3
O=C(CNC(=O)c1ccco1)NCC(=O)OCc1ccc(C(=O)Oc2ccc(Cl)cc2)cc1	CYP2C9 inh 58
COC(=O)c1ccccc1NC(=O)Cn1cnc2cc(C)c(C)cc21	none
COc1ccc(CNC(=O)CCS(=O)(=O)c2cccc3nonc23)cc1	CYP2C19 inh 73.8
CC(NC(=O)COc1ccc(/C=N/NS(=O)(=O)c2ccccc2)cc1)c1ccccc1 (configuration not stated)	none
COc1ccc(C2N=C(c3ccccc3)C(C)(C)N2O)cc1 (configuration not stated)	CYP2C19 inh 83.1
Cc1ccc2cc(C#N)c(N3CCCC3)nc2c1C	PostGolgi ctrl 47
CCc1cc(=O)oc2cc(OCC(N)=O)c(Cl)cc12	none
Cc1nn(Cc2ccccc2Cl)c(C)c1NC(=O)NC12CC3CC(CC(C3)C1)C2	PostGolgi ctrl 35
CSc1nnc(-c2sccc2OCc2ccccc2)n1C	none
CCOc1ccc(CCNC(=O)C2CC(=O)N(C3CCCC3)C2)cc1OCC (configuration not stated)	none
Cc1ccc(CNC(=O)c2ccc(NC(=O)CCS(=O)(=O)c3cccs3)cc2)cc1	none
CCOC(=O)c1[nH]c(C)c(C(=O)N2CCN(C(=O)c3ccco3)CC2)c1C	none (no result: CYP2C9 inh, CYP2C19 act, CYP2C9 act, CYP2C19 inh)
COC(=O)C(NC(=O)C(C)Oc1ccccc1)C(C)C (configuration not stated)	none
CC(=O)C1=C(C)NC(=O)NC1c1ccccc1OCC(=O)NCCc1ccccc1 (configuration not stated)	none
Cc1cccc(Nc2nc(-c3c(C)nc4ccccn34)cs2)c1	CYP2C9 inh 61
COc1ccccc1N(CC(N)=O)S(=O)(=O)c1ccc(C)cc1	none
Cc1cccc(NC(=S)NNC(=O)CCn2cc(C)cn2)c1	none
COc1ccccc1-c1cc(C(=O)N/N=C/c2ccc(C)s2)c2ccccc2n1	CYP2C9 inh 100, CYP2C19 inh 75, PostGolgi ctrl 92
O=S(=O)(c1cccc(S(=O)(=O)N2CCC(Cc3ccccc3)CC2)c1)N1CCOCC1	none (no result: CYP2C9 inh, CYP2C19 act, CYP2C9 act, CYP2C19 inh)
O=C(COC(=O)c1ccc(=O)n(Cc2ccccc2)n1)Nc1ccc2c(c1)OCCO2	none
O=C(CCCSc1nc2ccccc2[nH]1)N1CCN(c2ccccc2)CC1	none
COc1ccccc1-n1cnc(N)c1C(=O)c1ccccc1	none
